Measurements: PubChem BioAssay (NCI)
Compounds without any hit were thinned out: in the full panel of roughly 83,000, 20% have a hit.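 Cell lines were cultured in 96-well plates, exposed to a single compound concentration, and assessed for percent growth 48 hours later.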 Values without a mark were called inactive. Calls of active or inactive are those of the source. The calls were made as follows: active = growth percent below 10; inactive = the rest.

Key:
Assay in all cases: NCI-60 one-dose screen, 48 h (100 = growth as untreated, 0 = no growth, -100 = all killed)
Details in all cases: 10 µM unless noted
SR leukemia = system: SR leukemia
RPMI-8226 leukemia = system: RPMI-8226 leukemia
OVCAR-8 ovarian = system: OVCAR-8 ovarian
OVCAR-5 ovarian = system: OVCAR-5 ovarian
OVCAR-4 ovarian = system: OVCAR-4 ovarian
SK-OV-3 ovarian = system: SK-OV-3 ovarian
IGROV1 ovarian = system: IGROV1 ovarian
OVCAR-3 ovarian = system: OVCAR-3 ovarian
HS 578T breast = system: HS 578T breast
NCI/ADR-RES ovarian = system: NCI/ADR-RES ovarian
T-47D breast = system: T-47D breast
BT-549 breast = system: BT-549 breast
MDA-MB-435 melanoma = system: MDA-MB-435 melanoma
SW-620 colon = system: SW-620 colon
MCF7 breast = system: MCF7 breast
HCT-116 colon = system: HCT-116 colon
HCC-2998 colon = system: HCC-2998 colon
KM12 colon = system: KM12 colon
MDA-MB-468 breast = system: MDA-MB-468 breast

Row | Structure (SMILES) | growth (SR leukemia) | growth (RPMI-8226 leukemia) | growth (OVCAR-8 ovarian) | growth (OVCAR-5 ovarian) | growth (OVCAR-4 ovarian) | growth (SK-OV-3 ovarian) | growth (IGROV1 ovarian) | growth (OVCAR-3 ovarian) | growth (HS 578T breast) | growth (NCI/ADR-RES ovarian) | growth (T-47D breast) | growth (BT-549 breast) | growth (MDA-MB-435 melanoma) | growth (SW-620 colon) | growth (MCF7 breast) | growth (HCT-116 colon) | growth (HCC-2998 colon) | growth (KM12 colon) | growth (MDA-MB-468 breast)
1 | C=CC[n+]1cccc2c3ccccc3ccc21 | 46.5% | 27.6% | 41.1% | 70.8% | 42% | 77% | 72.5% | 35.9% | 43.7% | 97.2% | 27% | 9.92% (active) | 61.3% | 45.1% | 25.2% | 48.6% | 55.7% | 20.2% | -9.82% (active)
2 | C=CC(=O)Nc1ccc(C(=O)/C=C/c2ccc(N(C)C)cc2)c(O)c1 | 2.78% (active) | 6.01% (active) | -8.4% (active) | 7.71% (active) | 39% | 11.7% | 15.8% | -18.3% (active) | 21.7% | 15.3% | 9.74% (active) | -45.7% (active) | -3.66% (active) | 1.21% (active) | 10.7% | -52.6% (active) | -53.2% (active) | -64.4% (active) | -19.8% (active)
3 | Clc1ccc(Nc2nnc(-c3c[nH]c4ccccc34)o2)cc1 | 49.6% | 28.6% | 86.1% | 101% | 78.6% | 72.2% | 47.3% | 102% | 82.5% | 50.7% | 42% | 63.7% | 25% | 86.1% | 38.3% | 79.5% | 74.5% | 36% | -20.5% (active)
4 | COC(=O)c1c(C(=O)OC)c2c3ccccc3c3ccccc3n2c1C(=O)C(C)(C)C | -17.3% (active) | 47.2% | 90.5% | 97.9% | 57.6% | 122% | 96.3% | 112% | 69.4% | 83.3% | 46.4% | 62.5% | 83.2% | 100% | 73% | 59% | 85.6% | 62.5% | 54.1%
5 | CN(C)c1nc(NCCNS(=O)(=O)c2ccc(C(=O)/C=C/c3ccc(C(F)(F)F)cc3)cc2)nc(N2CCOCC2)n1 | -23% (active) | -44.2% (active) | 1.73% (active) | 5.43% (active) | 56.5% | 76.2% | -93.9% (active) | -43% (active) | 67.8% | -31.5% (active) | -61.2% (active) | -20.8% (active) | -59.4% (active) | -76.7% (active) | -84.5% (active) | -91.4% (active) | -97.6% (active) | -80.7% (active) | -96.1% (active)
6 | O=C1Nc2cc(-c3ccc(NS(=O)(=O)c4ccc([N+](=O)[O-])cc4)cc3)ccc2/C1=C/c1ccc[nH]1 | 12.9% | 13.5% | 7.53% (active) | 27.5% | 6.68% (active) | -16.9% (active) | 39.2% | -29.4% (active) | 41.6% | 24.4% | 15.9% | -23% (active) | 1.34% (active) | 6.1% (active) | -23.6% (active) | -48.6% (active) | 32.2% | 27.5% | -29.6% (active)
7 | N#Cc1c(-c2ccc(F)cc2)nc(SCc2ccc(F)cc2)nc1N1CCNCC1 | -2.24% (active) | -47.4% (active) | -84% (active) | 0.484% (active) | -8.59% (active) | 56.7% | -27.1% (active) | -35.1% (active) | -0.165% (active) | -39% (active) | -66.9% (active) | 82.7% | -84.7% (active) | -83.7% (active) | -90.5% (active) | -99.3% (active) | -91% (active) | -81.2% (active) | -72% (active)
8 | COc1ccc(C(=O)c2cc(C(C)=O)c3c(C)cc(C)cn23)cc1 | 31.8% | 67.7% | 18.4% | 80.5% | 49.8% | 29.1% | 80.8% | 43.9% | 43.4% | 35% | 48.6% | 25.4% | 49.1% | 82.2% | 35.2% | 19.6% | 76.1% | 71.2% | 59.6%
9 | CCCCNc1ccc2c3c(cccc13)C(=O)N(NCC(O)COc1ccc3c(C)cc(=O)oc3c1)C2=O (stereo not given) | 70.2% | 69.3% | 91.2% | 106% | 74.6% | 99.4% | 78.9% | 87.8% | 80.7% | 85.8% | 80.8% | 95.8% | 72.2% | 93.1% | 64.6% | 91.9% | 104% | 85.7% | 68.8%
10 | CCCCCCCCc1ccc(C(=O)Nc2ccc(C)c(OP(=O)(O)O)c2)cc1 | 81.9% | 50.6% | 100% | 120% | 88.9% | 115% | 110% | 96.2% | 91.6% | 97.5% | 90% | 88.9% | 102% | 103% | 88.3% | 106% | 125% | 95.5% | 104%
11 | COC(=O)c1cc(C(=O)C(F)(F)F)n2c3ccccc3c3ccccc3c12 | 60.7% | 96% | 42.7% | 83.5% | 10.8% | 82.9% | 40% | 82.9% | 41.7% | 67.7% | 64.4% | 85.9% | 96.2% | 83.9% | 80.8% | 48% | 108% | 100% | 60.8%
12 | O=C(c1ccc(O)cc1)C1[C@H](c2ccc(Cl)cc2)[C@@H](c2ccccc2)NC12C(=O)Nc1ccccc12 (stereo not given in full) | -47.2% (active) | -3.39% (active) | 12.5% | 9.48% (active) | 9.88% (active) | 43.7% | 3.49% (active) | 6.48% (active) | -11.8% (active) | -35% (active) | 11.7% | -50.7% (active) | -34% (active) | -12.7% (active) | -6.29% (active) | -76.8% (active) | -61.1% (active) | -13.7% (active) | -45.2% (active)
13 | c1n[nH]cc1-c1nc2ccc3cn[nH]c3c2c2c1CCCC2 | 74.5% | 85.3% | 89.2% | 89.9% | 96.1% | 96.8% | 66.5% | 109% | 53% | 88.7% | 74.7% | 97.1% | 94.8% | 109% | 78.7% | 89.5% | 104% | 96.4% | 78.5%
14 | O=c1c(-c2nc(-c3ccccc3)c(-c3ccccc3)[nH]2)coc2ccc(F)cc12 | 63.5% | 32.1% | 82.6% | 96.1% | 47.3% | 68.2% | 62.8% | 33.3% | 71.6% | 51.4% | 22.1% | 70.8% | 65.4% | 51% | 25.9% | 39.4% | 77.2% | 23.4% | 16%
15 | COc1cc(/C=C/C(=O)c2cnn(-c3cc(=O)[nH]c4ccc(Br)cc34)c2C)cc(OC)c1OC | -15.2% (active) | -23.7% (active) | 7.35% (active) | -68% (active) | 25.6% | 19.5% | -59.8% (active) | -59.1% (active) | 54.1% | -26.8% (active) | -47.3% (active) | -44.7% (active) | 0.423% (active) | -67.4% (active) | -46% (active) | -68.9% (active) | -96.8% (active) | -42.6% (active) | -80.6% (active)
